Test [1] relates to XIP peptide (Xip251-270) binding. Put plainly: XIP fragment 251-270 binding compounds – biochemical, small-molecule microarray, fluorescence 635/667 nm, 0.1 µg/mL protein, primary screen (AID 1182). The note with it: fluorescent protein binding, 635 nm, higher = more signal, called active from +8 up or from −8 down.
The subject of the next test is XIP peptide (Xip251-270). Put plainly: compounds binding XIP fragment 251-270 – biochemical, small-molecule microarray, fluorescence 635/667 nm, 0.5 µg/mL protein, primary screen (AID 1183). To be noted: fluorescence 635 nm, higher = more signal.
Test [2] can be described thus: blood-stage malaria parasite viability loss – strain 3D7, DAPI fluorescence, 100 nL, primary screen (AID 1184).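 Further: parasites grown inside human red blood cells in medium with human serum.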 To be noted: P. falciparum 3D7 growth, 3 d, higher = more signal.
The target in test [3] is Homeobox protein Hox-A13 (Mus musculus) (UniProt Q62424). Nature of the test: disruptors of Hoxa13 oligonucleotide interaction – biochemical, fluorescence polarization, labeled oligonucleotide, primary screen (AID 1185). To be noted: Hoxa13:DNA binding, 15 min, higher = more signal, called active from +8 up or from −8 down. Background: In fluorescence polarisation assays a small probe gives low polarisation when free and higher when bound to something large.

A short description of test [4]: blockers of DNA damage checkpoint Chk1 activation – imaging, HeLa, hydroxyurea, phospho-Chk1 antibody, percent positive cells, primary screen (AID 1186). The note with it: hydroxyurea-induced phospho-Chk1 immunofluorescence imaging, higher = more signal.
A short description of test [5]: blockers of DNA damage checkpoint Chk1 activation – imaging, HeLa, hydroxyurea, phospho-Chk1 nuclear intensity, primary screen (AID 1187). To be noted: hydroxyurea-induced phospho-Chk1 immunofluorescence imaging, higher = more signal.

The source made the active and inactive calls. Unless noted, how the calls were made is not given here.

Drawing on PubChem BioAssay, this text covers composite z-score and z-score for 27 molecules.

Chain of Homeobox protein Hox-A13 (Mus musculus) (Q62424 whole entry, looked up): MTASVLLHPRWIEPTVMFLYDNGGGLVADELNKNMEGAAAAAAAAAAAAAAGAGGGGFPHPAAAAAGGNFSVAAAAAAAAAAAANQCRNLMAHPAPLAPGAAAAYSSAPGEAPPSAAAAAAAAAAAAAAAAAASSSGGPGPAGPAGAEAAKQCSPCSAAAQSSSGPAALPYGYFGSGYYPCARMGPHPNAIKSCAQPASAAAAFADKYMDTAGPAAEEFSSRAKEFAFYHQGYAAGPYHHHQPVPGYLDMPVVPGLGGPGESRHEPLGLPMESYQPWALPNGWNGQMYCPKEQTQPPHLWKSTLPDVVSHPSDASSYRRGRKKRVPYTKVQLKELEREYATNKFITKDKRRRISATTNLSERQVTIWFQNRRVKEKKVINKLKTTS

As for `CCCN1C(=O)[C@@H]2Cc3c([nH]c4ccccc34)[C@@H](c3cccc(O)c3)N2C1=O`, the composite z-score was -0.227 (inactive) in test [1] and 0.181 in the test on XIP peptide (Xip251-270). The z-score in test [2] is 1.39; in test [3] it was -0.802 (inactive); in test [4] it was -0.0463 (inactive); in test [5], -0.202 (inactive).

With `O=C1NC(=O)C2C1C=CC(C(O)CCc1ccccc1)N2Nc1ccccn1` (configuration not stated), the composite z-score in test [1] is 0.415 (inactive); with XIP peptide (Xip251-270) it was 0.932. The z-score is 0.581 in test [2], -0.354 (inactive) in test [3], -0.181 (inactive) in test [4] and -0.426 (inactive) in test [5].

Turning to `C=C(CCCC)/C(=C/C[C@H](OC(=O)c1ccncc1)c1ccc(CO)o1)c1cc(C(=O)OC)ccc1OC`, the composite z-score in test [1] is 0.948 (inactive); in the test on XIP peptide (Xip251-270), 0.71. Moreover, the z-score in test [2] was -0.138; in test [3] it was -5.29 (inactive); in test [4], -0.52 (inactive); in test [5], -1.02 (inactive).

In the case of `Cc1ccc(S[C@]2(C(=O)O)CC(=O)N(Cc3ccccc3C(F)(F)F)[C@@H]2c2ccc(CO)cc2)cc1`, the composite z-score in test [1] was -0.161 (inactive); with XIP peptide (Xip251-270), -0.174. Further, the z-score in test [2] was 0.212; in test [3], -3.21 (inactive); in test [4], -0.511 (inactive); in test [5], -0.53 (inactive).

`O=C1C2C=CC(C(O)c3ccccn3)N(Nc3ccccc3)C2C(=O)N1c1ccccc1` (configuration not stated): the composite z-score in test [1] is 0.099 (inactive); with XIP peptide (Xip251-270), 0.116. Also, the z-score in test [2] is -0.244; in test [3], -1.65 (inactive); in test [4] it was -0.849 (inactive); in test [5], -0.791 (inactive).

For `COC(=O)[C@@]1(Cc2ccc(OC)cc2)[C@H]2c3cc(C(=O)N(C)C)n(Cc4cc(F)c(F)c(F)c4)c3C[C@H]2CN1C(=O)c1ccccc1`, the composite z-score in test [1] is 0.0306 (inactive); with XIP peptide (Xip251-270), 0.577. In addition, the z-score is -1.81 in test [2], -1.93 (inactive) in test [3], 0.102 (inactive) in test [4] and -0.186 (inactive) in test [5].

As for `COc1ccc([Si](C)(C)[C@H]2[C@H](CCn3cc(CCO)nn3)O[C@@]3(C(=O)N(Cc4cccc(N5C(=O)c6cccc7cccc5c67)c4)c4ccccc43)[C@@H]2C)cc1`, the composite z-score was 0.979 (inactive) in test [1] and 0.697 in the test with XIP peptide (Xip251-270). Also, the z-score in test [2] is -2.55; in test [3], -2.56 (inactive); in test [4], -0.854 (inactive); in test [5], 0.0226 (inactive).

`COCCCNC(=O)[C@@]1(Cc2ccccc2N=[N+]=[N-])N=C(c2ccc(OCCCO)cc2)O[C@H]1c1ccccc1CN=[N+]=[N-]`: the composite z-score in test [1] was 0.401 (inactive); in the test on XIP peptide (Xip251-270), 0.763. For the same molecule, the z-score in test [2] is -2.23; in test [3], 0.427 (inactive); in test [4], -0.314 (inactive); in test [5] it was 0.446 (inactive).

Take `Cc1ccc(C(C)CC(O)C2C=CC3C(=O)N(Cc4ccccc4)C(=O)C3N2n2cnnc2)o1` (configuration not stated): the composite z-score in test [1] was 0.831 (inactive); in the test with XIP peptide (Xip251-270), 0.731. The z-score is -0.981 in test [2], -2.57 (inactive) in test [3], 0.0591 (inactive) in test [4] and -0.208 (inactive) in test [5].

With `[N-]=[N+]=NCc1ccccc1C[C@]1(C(=O)NCCN2CCOCC2)COC(c2ccc(OCCCO)cc2)=N1`, the values for the composite z-score (in test [1]; in the test on XIP peptide (Xip251-270)) were 0.0364 (inactive) and 0.258, respectively. Further, the z-score in test [2] is -2.09; in test [3] it was -4.71 (inactive); in test [4] it was -0.327 (inactive); in test [5], -0.625 (inactive).

With `CC(C)N1CC=CC23O[C@@H]4C=CCOC(=O)[C@@H]4[C@H]2C(=O)N(CCCCCCO)[C@@H]3C1=O` (some centres not stated), the composite z-score in test [1] is -0.0725 (inactive); with XIP peptide (Xip251-270) it was -0.262. For the same molecule, the z-score in test [2] was -0.511; in test [3], -3.69 (inactive); in test [4] it was 0.477 (inactive); in test [5] it was 0.454 (inactive).

For `CCC[C@@H]1C[C@@]1(CCC)[C@@H](NC(=O)c1cccs1)c1ccc(Cl)cc1`, the figures for the composite z-score (in test [1]; with XIP peptide (Xip251-270)) were -0.0569 (inactive) and 0.0455, respectively. Besides, the z-score in test [2] is -0.76; in test [3], -1.93 (inactive); in test [4] it was -0.248 (inactive); in test [5] it was -0.143 (inactive).

Take `CCCCCCCCCCC(O)C1C=CC2C(=O)NC(=O)C2N1Nc1ccccn1` (configuration not stated): the composite z-score is -0.0785 (inactive) in test [1] and -0.0706 with XIP peptide (Xip251-270). Further, the z-score in test [2] is 1.05; in test [3], -2.89 (inactive); in test [4], 0.764 (inactive); in test [5], 0.554 (inactive).

As to `CC(C)c1ccc(NN2C(C(O)c3ccccn3)C=CC3C(=O)N(c4ccccc4)C(=O)C32)cc1` (configuration not stated), the composite z-score in test [1] was 1.17 (inactive); with XIP peptide (Xip251-270), 0.69. The z-score is -0.723 in test [2], -4.86 (inactive) in test [3], 0.236 (inactive) in test [4] and 0.375 (inactive) in test [5].

Consider `CCCC=C(CCC)[C@@H](NS(=O)(=O)c1cccc2cccnc12)c1ccc(C(=O)OC)cc1`, for which the composite z-score is -0.357 (inactive) in test [1] and 0.315 in the test with XIP peptide (Xip251-270). Moreover, the z-score is -0.271 in test [2], -2.22 (inactive) in test [3], -0.767 (inactive) in test [4] and -0.492 (inactive) in test [5].

On to `O=C1N(CCS(=O)(=O)c2ccccc2)c2ccccc2[C@H]2OC(c3ccc(OCCCO)cc3)=N[C@@]12CCS(=O)(=O)c1ccccc1`, for which the values for the composite z-score (in test [1]; with XIP peptide (Xip251-270)) were 2.51 (inactive) and 0.776, respectively. Also, the z-score in test [2] was -2.05; in test [3], 0.758 (inactive); in test [4], 0.109 (inactive); in test [5], 0.545 (inactive).

With `CN(C)C(=O)[C@@]1(CCC(=O)OC(C)(C)C)N=C(c2ccc(OCCCO)cc2)O[C@H]1c1ccccc1N=[N+]=[N-]`, the composite z-score in test [1] is 1.55 (inactive); with XIP peptide (Xip251-270) it was 0.825. For the same molecule, the z-score in test [2] is -2.36; in test [3], -5.33 (inactive); in test [4], -0.146 (inactive); in test [5] it was -0.222 (inactive).

In the case of `CCOC(=O)C[C@H]1[C@H](OC(=O)c2cc3ccccc3oc2=O)[C@@H](NC(=O)c2ccc3ccccc3n2)c2cc(OCCCO)ccc2N1C(=O)c1ccc2ccccc2n1`, the figures for the composite z-score (in test [1]; with XIP peptide (Xip251-270)) were -0.276 (inactive) and 0.484, respectively. Besides, the z-score in test [2] was -1.15; in test [3] it was -1.29 (inactive); in test [4], -0.443 (inactive); in test [5], -0.134 (inactive).

For the molecule `COc1ccc([Si](C)(C)[C@@H]2[C@@H](CCO)O[C@]3(C(=O)N(Cc4ccccc4)c4ccc(N5C(=O)COc6ccccc65)cc43)[C@H]2C)cc1`, the composite z-score was -0.234 (inactive) in test [1] and 0.667 in the test with XIP peptide (Xip251-270). Also, the z-score is -2.82 in test [2], -1.89 (inactive) in test [3], -1.26 (inactive) in test [4] and -1.47 (inactive) in test [5].

With `C[N+](C)(C)CCCC[C@@H]1NC(=O)[C@@H]2C[C@H](C(=O)NCCCCCNC(=O)CS)[C@H](c3cccc(OCCO)c3)N2C1=O`, the results for the composite z-score (in test [1]; with XIP peptide (Xip251-270)) were 0.17 (inactive) and -0.0808, respectively. For the same molecule, the z-score was 0.0793 in test [2], -3.31 (inactive) in test [3], -0.209 (inactive) in test [4] and -0.123 (inactive) in test [5].

Consider `C=C(C(=O)CC[C@H](OC(=O)c1cccnc1)c1ccc(OCCO)cc1)C(C)C`, for which the composite z-score in test [1] was 0.538 (inactive); in the test on XIP peptide (Xip251-270) it was 0.551. Moreover, the z-score was -2.02 in test [2], -4.81 (inactive) in test [3], 0.387 (inactive) in test [4] and 0.05 (inactive) in test [5].

For the molecule `O=C(O)[C@@]1(Cc2ccccc2)COC(c2ccc(OCCCO)cc2)=N1`, the results for the composite z-score (in test [1]; in the test with XIP peptide (Xip251-270)) were -0.781 (inactive) and -0.486, respectively. The z-score is -0.0272 in test [2], -1.29 (inactive) in test [3], -0.0393 (inactive) in test [4] and 0.204 (inactive) in test [5].

As to `O=C1O[C@H](c2ccccc2)[C@H](c2ccccc2)N2[C@H]1[C@@H](C(=O)N1CCCCCCC1)[C@]1(C(=O)Nc3ccccc31)[C@H]2c1ccc(O)cc1`, the figures for the composite z-score (in test [1]; in the test with XIP peptide (Xip251-270)) were 4.72 (inactive) and 0.943, respectively. Also, the z-score in test [2] was 0.61; in test [3], 2.7 (inactive); in test [4] it was 0.323 (inactive); in test [5], 0.725 (inactive).

With `COCCCNC(=O)[C@]1(Cc2ccccc2)N=C(c2ccc(OCCCO)cc2)O[C@@H]1c1ccccc1N=[N+]=[N-]`, the composite z-score in test [1] is 0.829 (inactive); in the test on XIP peptide (Xip251-270), 0.576. For the same molecule, the z-score is -2.7 in test [2], -4.42 (inactive) in test [3], -1.82 (inactive) in test [4] and -6.65 (inactive) in test [5].

Regarding `NCCCCCCNC(=O)[C@H]1C[C@H]2C(=O)N3CCC[C@H]3C(=O)N2[C@H]1c1ccc(O)cc1`, the composite z-score was -0.118 (inactive) in test [1] and 0.451 in the test with XIP peptide (Xip251-270). Besides, the z-score in test [2] was 0.0311; in test [3], -2.4 (inactive); in test [4], -0.0342 (inactive); in test [5] it was 0.0369 (inactive).

As for `COC(=O)c1ccc(OC)c(/C=C\CC(CCc2ccccc2)OC(=O)c2ccncc2)c1` (configuration not stated), the composite z-score is -0.661 (inactive) in test [1] and -0.329 in the test with XIP peptide (Xip251-270). Also, the z-score in test [2] was -0.687; in test [3], -2.52 (inactive); in test [4] it was 0.0946 (inactive); in test [5] it was 0.459 (inactive).

Take `COCCOC(=O)N1C(=O)[C@@]2(c3cc(C#CCCO)ccc31)[C@H](C(=O)N1CCc3cc(OC)c(OC)cc3C1)[C@H]1C(=O)O[C@H](c3ccccc3)[C@H](c3ccccc3)N1[C@@H]2c1ccc(OCCO)cc1`: the composite z-score was -0.608 (inactive) in test [1] and 0.726 with XIP peptide (Xip251-270). Further, the z-score is -2.14 in test [2], 3.13 (inactive) in test [3], -0.148 (inactive) in test [4] and -0.0047 (inactive) in test [5].
